# According to PubChem BioAssay (EPA / NIEHS):
# Inconclusive results are not listed. Active and inactive are the calls of the source. How the source made its calls: active means hit-call score of the fitted dose curve at least 0.9, where 1 is the maximum; inconclusive means response in the unintended direction; inactive means score below 0.9.
# Assay: ACEA_AR_agonist_AUC_viability: ACEA Biosciences xCELLigence Real-Time Cell Analysis on Androgen Receptor Agonism for Viability (AID 2283775);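 on AC50: viability read 80 hours after compound addition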
# Summary of the method: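 22Rv1 cells; impedance growth kinetics; 8-pt 1:4 dilutions from 100 uM top final, ≤0.5% DMSO; n = 2; 80 h read; AUC viability, loss-of-signal vs DMSO.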
Structure (SMILES),AC50,outcome
CCCCOC(=O)C(C)Oc1ccc(Oc2ccc(C(F)(F)F)cn2)cc1 (centres undefined),43.1 µM (active),
CCOC(=O)COc1cc(-n2ncc(C(F)(F)F)c(C)c2=O)c(F)cc1Cl,,inactive
CCC(C)OC(=O)N1CCCCC1CCO (centres undefined),,inactive
CC(=O)[C@H]1CC[C@H]2[C@@H]3CCC4=CC(=O)CC[C@]4(C)[C@H]3CC[C@]12C,,inactive
CCCN(CCC)c1c([N+](=O)[O-])cc(C(F)(F)F)c(N)c1[N+](=O)[O-],14.9 µM (active),
COC(=O)c1ccccc1C(=O)O,,inactive
C#CCOC(=O)[C@@H](C)Oc1ccc(Oc2ncc(Cl)cc2F)cc1,18.2 µM (active),
O=C(c1ccccc1)C1CCCCC1,,inactive
O=C(O)C1(C(=O)Nc2ccc(Cl)cc2Cl)CC1,50 µM (active),
CC(C)(C)[C@@H](O)[C@@H](Cc1ccc(Cl)cc1)n1cncn1,,inactive
CCCOC(=O)NCCCN(C)C,,inactive
CCCN(CCC)C(=O)SCC,,inactive
CCCCCCC(C)OC(=O)COc1nc(F)c(Cl)c(N)c1Cl (centres undefined),22.9 µM (active),
CCOC(=O)NCCOc1ccc(Oc2ccccc2)cc1,50 µM (active),
CCOC(=O)C(C)Oc1ccc(Oc2cnc3cc(Cl)ccc3n2)cc1 (centres undefined),,inactive
CCCCOC(=O)[C@@H](C)Oc1ccc(Oc2ccc(C(F)(F)F)cn2)cc1,,inactive
C[C@]12CC[C@@H]3c4ccc(O)cc4C[C@@H](CCCCCCCCCS(=O)CCCC(F)(F)C(F)(F)F)[C@H]3[C@@H]1CC[C@@H]2O (some centres undefined),10.9 µM (active),
CCSC(=O)N(CC(C)C)CC(C)C,,inactive
COc1c(Cl)ccc(Cl)c1C(=O)O,,inactive
c1ccc2[nH]c(-c3cscn3)nc2c1,39.2 µM (active),
CCCCCOC(=O)COc1cc(N2C(=O)C3=C(CCCC3)C2=O)c(F)cc1Cl,78.1 µM (active),
COC(=O)c1ccc(I)cc1S(=O)(=O)NC(=O)Nc1nc(C)nc(OC)n1,,inactive
Cc1nn(C)c(Oc2ccccc2)c1C=NOCc1ccc(C(=O)OC(C)(C)C)cc1,13 µM (active),
COC(=O)CSc1cc(N=c2sc(=O)n3n2CCCC3)c(F)cc1Cl,,inactive
